In the supplement of paper PMC10849652:
About 7,900 targets were measured; listed, in parts, are those with a hit and a random draw of the rest. About 0.6% of all pairs of compound and target were hits.

Experiments:
Experiment in all cases: log2 fold change, soluble protein after heating vs DMSO (PISA); higher = thermal stabilisation; K562 cells, 10 uM, 30 min; active = over 0.2 and 3.5 SD of the protein, either way, in both replicates (recomputed)
[1] = compound: CC(=O)c1cnc2ccc(-c3cc(Cl)c(O)c(Cl)c3)nc2c1N[C@H]1CC[C@H](CN(C)C)CC1
Summary of the method: (§1)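 K562 cells (2×10^6 cells/mL) were treated with 10 μM compound for 30 min, and aliquots were heated for 3 min over 48°C-58°C. Pooled aliquots were extracted in PBS with 0.5% NP-40 at 4°C, and the supernatant after 21,000xg for 90 min was measured by TMTpro 16plex LC-MS/MS with channel sums equalised. Reported thermal stability, relative to control samples and from duplicates, is a log2 fold change.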

ibrutinib = compound: C=CC(=O)N1CCC[C@@H](n2nc(-c3ccc(Oc4ccccc4)cc3)c3c(N)ncnc32)C1 [ibrutinib]
Summary of the method: as §1

ralimetinib = compound: CC(C)(C)Cn1c(N)nc2ccc(-c3[nH]c(C(C)(C)C)nc3-c3ccc(F)cc3)nc21 [ralimetinib]
Summary of the method: as §1

[2] = compound: CC(C)(O)CC(=O)NCCn1ccc2ncnc(Nc3ccc(Oc4cccc(C(F)(F)F)c4)c(Cl)c3)c21
Summary of the method: as §1

[3] = compound: CC(C)C1=C2N=C(C=C(N2N=C1)NCC3=CC=CC=C3)NCCCCCCN
Summary of the method: as §1

[4] = compound: CC(C)C[C@@H](C=O)NC(=O)[C@H](CC(C)C)NC(=O)[C@H](CC(C)C)NC(=O)OCc1ccccc1
Summary of the method: as §1

[5] = compound: CC1=C(C(CC(=O)N1)C2=CC=C(C=C2)C(F)(F)F)C(=O)NC3=C(C=C4C(=C3)C=NN4)F
Summary of the method: as §1

[6] = compound: CC1=C(C2=C(C=C1)C(=O)C3=CC=CC=C3N2CCCN)C
Summary of the method: as §1

[7] = compound: CC1=C(C=C(C=C1)NC(=O)C2=CC(=CC=C2)N(C)C)NC(=O)C3=CC=C(C=C3)O
Summary of the method: as §1

[8] = compound: CC1=CC=C(C=C1)SC2=C3C=C(SC3=CN=C2)C(=O)N
Summary of the method: as §1

Nexturastat A = compound: CCCCN(Cc1ccc(C(=O)NO)cc1)C(=O)Nc1ccccc1 [Nexturastat A]
Summary of the method: as §1

[9] = compound: CCCS(=O)(=O)Nc1ccc(F)c(C(=O)c2c[nH]c3ncc(Cl)cc23)c1F
Summary of the method: as §1

[10] = compound: CCCc1cc(C)[nH]c(=O)c1CNC(=O)c1cc(-c2ccnc(N3CCN(C)CC3)c2)cc2c1cnn2C(C)C
Summary of the method: as §1

givinostat = compound: CCN(CC)Cc1ccc2cc(COC(=O)Nc3ccc(C(=O)NO)cc3)ccc2c1 [givinostat]
Summary of the method: as §1

barasertib = compound: CCN(CCCOc1ccc2c(Nc3cc(CC(=O)Nc4cccc(F)c4)[nH]n3)ncnc2c1)CCOP(=O)(O)O [barasertib]
Summary of the method: as §1

[11] = compound: CC1=C(C=C(C=C1)NC(=O)C2=CC(=CC=C2)C(C)(C)C#N)NC3=CC4=C(C=C3)N=CN(C4=O)C
Summary of the method: as §1

IRAK-1-4 Inhibitor I = compound: C1COCCN1CCN2C3=CC=CC=C3N=C2NC(=O)C4=CC(=CC=C4)[N+](=O)[O-] [IRAK-1-4 Inhibitor I]
Summary of the method: as §1

pinometostat = compound: CC(C)N(C[C@H]1O[C@@H](n2cnc3c(N)ncnc32)[C@H](O)[C@@H]1O)[C@H]1C[C@@H](CCc2nc3cc(C(C)(C)C)ccc3[nH]2)C1 [pinometostat]
Summary of the method: as §1

[12] = compound: CC1=NC(=CC=C1)C2=C(N=C(N2)C(C)(C)C)C3=CC4=NC=CN=C4C=C3
Summary of the method: as §1

vemurafenib = compound: CCCS(=O)(=O)Nc1ccc(F)c(C(=O)c2c[nH]c3ncc(-c4ccc(Cl)cc4)cc23)c1F [vemurafenib]
Summary of the method: as §1

Measured: log2 fold change

ORC3 (UniProt Q9UBD5)
inactive: [1] -0.031

MOB2 isoform 3 (UniProt Q70IA6)
Chain of UniProt Q70IA6 (Q70IA6 whole entry, looked up): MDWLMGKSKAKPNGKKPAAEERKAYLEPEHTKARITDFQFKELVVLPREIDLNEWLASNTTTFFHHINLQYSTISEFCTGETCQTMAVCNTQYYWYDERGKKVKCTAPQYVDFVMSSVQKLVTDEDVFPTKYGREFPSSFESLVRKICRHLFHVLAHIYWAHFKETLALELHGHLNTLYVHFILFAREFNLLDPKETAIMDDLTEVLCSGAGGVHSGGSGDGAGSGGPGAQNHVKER
inactive: ibrutinib -0.061 | ralimetinib 0.039 | [2] -0.15 | [3] -0.01 | [4] -0.021 | [5] -0.037 | [6] 0.106 | [7] -0.039 | [8] 0.081 | Nexturastat A -0.149 | [9] 0.018 | [10] 0.163 | givinostat 0.061 | barasertib -0.121

NKTR (UniProt P30414)
Chain of UniProt P30414 (P30414 whole entry, looked up): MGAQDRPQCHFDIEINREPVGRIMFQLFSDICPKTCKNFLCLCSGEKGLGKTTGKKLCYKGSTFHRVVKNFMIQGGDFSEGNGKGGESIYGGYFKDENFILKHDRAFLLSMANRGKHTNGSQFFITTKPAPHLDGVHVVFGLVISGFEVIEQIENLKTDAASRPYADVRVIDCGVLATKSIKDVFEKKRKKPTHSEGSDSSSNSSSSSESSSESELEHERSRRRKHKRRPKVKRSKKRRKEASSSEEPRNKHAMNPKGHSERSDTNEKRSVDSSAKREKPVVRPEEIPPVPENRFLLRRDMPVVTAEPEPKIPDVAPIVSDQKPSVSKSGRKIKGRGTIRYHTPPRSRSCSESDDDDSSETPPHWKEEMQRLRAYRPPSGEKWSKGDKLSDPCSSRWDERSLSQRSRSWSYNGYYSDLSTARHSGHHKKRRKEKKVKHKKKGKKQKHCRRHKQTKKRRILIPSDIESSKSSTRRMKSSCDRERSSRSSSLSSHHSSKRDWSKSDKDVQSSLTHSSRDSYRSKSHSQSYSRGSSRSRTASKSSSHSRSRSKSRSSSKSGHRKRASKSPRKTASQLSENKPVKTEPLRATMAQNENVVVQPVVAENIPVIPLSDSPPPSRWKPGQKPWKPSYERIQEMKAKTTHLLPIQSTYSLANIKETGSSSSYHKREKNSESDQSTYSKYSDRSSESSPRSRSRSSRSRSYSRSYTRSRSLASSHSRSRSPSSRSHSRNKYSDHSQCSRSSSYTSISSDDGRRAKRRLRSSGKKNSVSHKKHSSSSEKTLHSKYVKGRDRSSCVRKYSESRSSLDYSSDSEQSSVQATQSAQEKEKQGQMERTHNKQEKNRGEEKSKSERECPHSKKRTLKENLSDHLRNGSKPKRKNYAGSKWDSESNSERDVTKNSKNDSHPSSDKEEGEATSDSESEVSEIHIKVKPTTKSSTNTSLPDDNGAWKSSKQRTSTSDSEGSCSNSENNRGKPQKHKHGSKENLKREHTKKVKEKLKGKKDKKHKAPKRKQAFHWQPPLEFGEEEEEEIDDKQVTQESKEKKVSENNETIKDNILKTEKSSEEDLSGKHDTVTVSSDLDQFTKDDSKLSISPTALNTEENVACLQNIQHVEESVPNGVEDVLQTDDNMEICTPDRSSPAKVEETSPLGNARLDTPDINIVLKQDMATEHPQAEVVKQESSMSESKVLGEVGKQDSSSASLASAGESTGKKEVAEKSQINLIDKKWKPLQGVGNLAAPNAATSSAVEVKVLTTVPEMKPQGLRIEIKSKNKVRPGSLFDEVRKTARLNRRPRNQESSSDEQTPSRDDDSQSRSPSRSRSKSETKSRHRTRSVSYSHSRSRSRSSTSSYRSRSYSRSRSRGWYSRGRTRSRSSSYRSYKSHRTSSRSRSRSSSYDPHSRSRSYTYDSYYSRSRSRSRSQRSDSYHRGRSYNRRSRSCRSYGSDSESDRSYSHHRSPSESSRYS
inactive: ibrutinib -0.191 | [3] 0.084 | [8] -0.041 | [9] -0.4 | [10] -0.045 | givinostat 0.532 | barasertib 0.042

OAF (UniProt Q86UD1)
Chain of UniProt Q86UD1 (Q86UD1 whole entry, looked up): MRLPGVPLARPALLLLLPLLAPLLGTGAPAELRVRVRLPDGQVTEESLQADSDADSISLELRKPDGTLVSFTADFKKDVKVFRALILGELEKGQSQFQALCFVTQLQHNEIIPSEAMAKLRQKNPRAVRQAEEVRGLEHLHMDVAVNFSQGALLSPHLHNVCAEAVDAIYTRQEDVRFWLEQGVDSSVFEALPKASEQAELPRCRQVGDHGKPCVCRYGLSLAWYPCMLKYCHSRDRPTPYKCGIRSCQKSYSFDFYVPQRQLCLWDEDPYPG
inactive: ralimetinib -0.041 | [3] 0.009 | [4] -0.013 | [11] -0.005 | [7] -0.119 | [10] -0.346 | givinostat -0.071

OSBPL3 (UniProt Q9H4L5)
Chain of UniProt Q9H4L5 (Q9H4L5 whole entry, looked up): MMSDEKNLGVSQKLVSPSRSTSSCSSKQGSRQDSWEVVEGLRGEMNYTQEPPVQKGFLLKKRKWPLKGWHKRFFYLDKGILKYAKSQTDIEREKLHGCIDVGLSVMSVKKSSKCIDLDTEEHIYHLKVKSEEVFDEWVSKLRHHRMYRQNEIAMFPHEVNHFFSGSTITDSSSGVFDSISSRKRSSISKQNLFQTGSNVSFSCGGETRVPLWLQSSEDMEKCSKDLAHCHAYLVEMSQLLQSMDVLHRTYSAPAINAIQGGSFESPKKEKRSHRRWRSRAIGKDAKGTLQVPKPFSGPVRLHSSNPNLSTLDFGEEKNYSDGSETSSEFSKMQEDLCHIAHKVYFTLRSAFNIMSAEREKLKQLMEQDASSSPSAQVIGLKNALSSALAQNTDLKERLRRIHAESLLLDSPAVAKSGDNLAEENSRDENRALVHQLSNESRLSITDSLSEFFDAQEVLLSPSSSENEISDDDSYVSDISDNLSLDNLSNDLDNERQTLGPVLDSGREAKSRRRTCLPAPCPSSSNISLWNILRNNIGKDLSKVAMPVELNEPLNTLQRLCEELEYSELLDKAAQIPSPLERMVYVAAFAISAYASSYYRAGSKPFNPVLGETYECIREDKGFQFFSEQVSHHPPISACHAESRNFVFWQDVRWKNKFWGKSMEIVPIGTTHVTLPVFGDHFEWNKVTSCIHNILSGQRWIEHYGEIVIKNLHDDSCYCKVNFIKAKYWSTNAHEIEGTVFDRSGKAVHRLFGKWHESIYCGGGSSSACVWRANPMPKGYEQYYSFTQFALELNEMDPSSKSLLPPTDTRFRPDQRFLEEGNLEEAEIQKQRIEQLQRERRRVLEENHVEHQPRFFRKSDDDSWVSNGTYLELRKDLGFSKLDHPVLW
inactive: IRAK-1-4 Inhibitor I -0.083 | [1] -0.277 | ralimetinib 0.309 | [2] 0.252 | [3] 0.506 | [4] 0.206 | pinometostat 0.204 | [5] -0.165 | [6] -0.069 | [11] 0.35 | [7] 0.04 | [8] 0.006 | [12] -0.062 | Nexturastat A 0.471 | vemurafenib -0.267 | [9] -0.09 | givinostat -0.204

NDUFA7 (UniProt M0R0N0)
inactive: ibrutinib -0.109 | [3] -0.136 | [11] -0.011 | vemurafenib -0.195 | givinostat 0.104 | barasertib 0.052

OXR1 isoform 2 (UniProt Q8N573)
Chain of UniProt Q8N573 (Q8N573 whole entry, looked up): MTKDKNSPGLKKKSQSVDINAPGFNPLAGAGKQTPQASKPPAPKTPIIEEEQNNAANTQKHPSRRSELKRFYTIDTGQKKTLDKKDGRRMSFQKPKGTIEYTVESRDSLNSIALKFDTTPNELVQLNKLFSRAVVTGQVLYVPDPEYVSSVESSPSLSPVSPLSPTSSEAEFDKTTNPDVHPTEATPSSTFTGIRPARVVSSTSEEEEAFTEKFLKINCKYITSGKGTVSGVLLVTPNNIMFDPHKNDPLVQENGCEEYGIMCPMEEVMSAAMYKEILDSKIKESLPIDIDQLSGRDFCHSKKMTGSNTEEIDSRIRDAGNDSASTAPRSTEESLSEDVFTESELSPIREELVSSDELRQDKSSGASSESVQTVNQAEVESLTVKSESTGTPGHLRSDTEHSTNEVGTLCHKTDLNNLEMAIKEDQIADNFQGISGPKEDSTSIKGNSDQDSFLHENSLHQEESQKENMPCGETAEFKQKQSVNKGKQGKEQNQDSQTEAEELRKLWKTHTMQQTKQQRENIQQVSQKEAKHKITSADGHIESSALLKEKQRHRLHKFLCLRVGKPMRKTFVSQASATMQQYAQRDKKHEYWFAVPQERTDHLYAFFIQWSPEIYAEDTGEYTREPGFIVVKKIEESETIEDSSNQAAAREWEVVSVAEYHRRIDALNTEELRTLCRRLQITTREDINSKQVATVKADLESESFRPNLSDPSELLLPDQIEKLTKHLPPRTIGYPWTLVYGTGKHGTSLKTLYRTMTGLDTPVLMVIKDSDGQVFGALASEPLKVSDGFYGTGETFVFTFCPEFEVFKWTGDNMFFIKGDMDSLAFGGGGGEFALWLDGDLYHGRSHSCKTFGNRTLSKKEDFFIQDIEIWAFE
inactive: IRAK-1-4 Inhibitor I -0.044 | [1] -0.123 | ralimetinib -0.088 | [2] -0.118 | [4] 0.119 | pinometostat 0.066 | [5] -0.028 | [6] 0.031 | [7] -0.007 | [8] 0.008 | [12] -0.071 | Nexturastat A 0 | vemurafenib 0.126 | [9] 0.027

MYH16 (UniProt Q9H6N6)
inactive: IRAK-1-4 Inhibitor I -0.177 | ibrutinib -0.02 | [1] 0.045 | [3] 0.026 | pinometostat -0.019 | [5] -0.024 | [11] 0.484 | [8] 0.143 | vemurafenib 0.155 | [9] 0.216 | [10] 0.12 | givinostat -0.072 | barasertib -0.069
active: [6] 0.805 | [12] 0.724

NIPSNAP2 (UniProt C9J7B1)
inactive: ibrutinib 0.052 | [1] -0.389 | [11] 0.067 | [10] -0.182 | barasertib 0.01

MON1A (UniProt Q86VX9)
inactive: IRAK-1-4 Inhibitor I -0.005 | ibrutinib 0.231 | ralimetinib -0.213 | [2] -0.012 | [3] -0.151 | [4] 0.032 | pinometostat 0.002 | [5] 0.049 | [6] 0.129 | [11] 0.055 | [7] 0.004 | [8] -0.061 | [12] 0.061 | Nexturastat A 0.015 | [9] -0.011 | [10] 0.009 | givinostat 0.008 | barasertib 0.065

PACRGL (UniProt Q8N7B6)
inactive: [11] 0.01

MYSM1 (UniProt Q5VVJ2)
Chain of UniProt Q5VVJ2 (Q5VVJ2 whole entry, looked up): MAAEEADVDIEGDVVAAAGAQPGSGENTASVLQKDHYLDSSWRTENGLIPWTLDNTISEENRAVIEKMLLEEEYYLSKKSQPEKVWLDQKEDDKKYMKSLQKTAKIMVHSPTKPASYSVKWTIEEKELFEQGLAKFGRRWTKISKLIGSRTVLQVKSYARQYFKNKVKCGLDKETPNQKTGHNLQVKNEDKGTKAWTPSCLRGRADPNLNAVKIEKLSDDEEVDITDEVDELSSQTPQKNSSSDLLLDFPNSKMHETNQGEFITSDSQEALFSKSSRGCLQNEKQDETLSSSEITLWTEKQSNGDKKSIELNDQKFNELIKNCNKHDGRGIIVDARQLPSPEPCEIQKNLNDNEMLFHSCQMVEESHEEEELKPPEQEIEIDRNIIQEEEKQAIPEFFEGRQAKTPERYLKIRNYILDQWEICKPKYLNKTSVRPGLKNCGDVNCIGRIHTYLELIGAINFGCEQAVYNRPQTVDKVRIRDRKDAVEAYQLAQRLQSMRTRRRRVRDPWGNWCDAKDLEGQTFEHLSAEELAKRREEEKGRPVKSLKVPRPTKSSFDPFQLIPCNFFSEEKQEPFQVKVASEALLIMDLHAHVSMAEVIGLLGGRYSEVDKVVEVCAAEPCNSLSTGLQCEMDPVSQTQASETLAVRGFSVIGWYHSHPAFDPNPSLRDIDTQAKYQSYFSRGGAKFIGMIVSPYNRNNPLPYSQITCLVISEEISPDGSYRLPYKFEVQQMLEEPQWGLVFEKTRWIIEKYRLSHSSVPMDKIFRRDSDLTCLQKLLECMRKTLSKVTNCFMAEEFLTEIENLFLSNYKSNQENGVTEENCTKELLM
inactive: IRAK-1-4 Inhibitor I -0.264 | ibrutinib 0.291 | ralimetinib -0.022 | [4] -0.061 | pinometostat 0.153 | [11] 0.067 | [7] -0.298 | [12] 0.006 | barasertib -0.114

NIPSNAP3B (UniProt Q9BS92)
Chain of UniProt Q9BS92 (Q9BS92 whole entry, looked up): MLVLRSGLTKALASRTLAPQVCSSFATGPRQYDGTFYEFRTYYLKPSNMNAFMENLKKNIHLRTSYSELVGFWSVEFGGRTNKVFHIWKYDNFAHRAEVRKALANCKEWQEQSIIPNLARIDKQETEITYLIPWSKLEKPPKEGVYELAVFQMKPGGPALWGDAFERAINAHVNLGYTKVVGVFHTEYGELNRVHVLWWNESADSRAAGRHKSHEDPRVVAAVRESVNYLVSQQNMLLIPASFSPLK
inactive: IRAK-1-4 Inhibitor I 0.048 | ibrutinib 0.082 | [1] 0.026 | [3] 0.045 | pinometostat 0.056 | [5] 0.07 | [6] 0.049 | [11] -0.133 | [8] 0.049 | [12] 0.023 | vemurafenib 0.065 | [9] 0.016 | [10] -0.001 | givinostat -0.088 | barasertib 0.016

NA, A0A1W2PSA9
inactive: [1] -0.13 | ralimetinib 0.004 | [4] 0.122 | [6] -0.27 | [7] 0.108

NA (UniProt B2RBV5)
Chain of UniProt B2RBV5 (B2RBV5 whole entry, looked up): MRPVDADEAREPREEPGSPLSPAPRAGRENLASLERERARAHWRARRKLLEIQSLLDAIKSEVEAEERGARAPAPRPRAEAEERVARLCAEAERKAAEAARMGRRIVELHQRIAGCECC
inactive: ibrutinib 0.069 | [2] -0.037 | [5] -0.314 | [11] -0.022 | [8] -0.245 | Nexturastat A 0.292 | [9] 0.005 | [10] 0.021 | barasertib 0.002

NOLC1 isoform 3 (UniProt Q14978)
inactive: [3] 0.151 | givinostat -0.02
